This is an account of results in PubChem BioAssay (NCI).

Test systems include NCI-H23 lung; NCI-H226 lung; NCI-H322M lung; HOP-62 NSCLC; NCI-H460 lung; NCI-H522 lung; A549/ATCC NSCLC; 786-0 renal; COLO 205 colon; DU-145 prostate.
What all share (assay): NCI-60 one-dose screen, 48 h (100 = growth as untreated, 0 = no growth, -100 = all killed)
What all share (conditions): 10 µM unless noted

The panel holds about 83,000 compounds, 20% with a hit somewhere; the sample as a whole holds those more often.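 Activity criterion: percent growth below 10, measured after cells in 96-well plates were exposed to a single compound concentration for 48 hours.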 Values without a mark were called inactive. Active and inactive are the calls of the source.

As for `CCN(CC)CCCCNc1c2ccccc2[n+](C)c2c1[nH]c1ccccc12`, the growth with NCI-H23 lung was -35.9% (active); in the test on NCI-H226 lung it was -11.8% (active); with NCI-H322M lung it was -35.5% (active); in the test with HOP-62 NSCLC it was -3.3% (active); in the test on NCI-H460 lung, 3.4% (active); with NCI-H522 lung, -84.7% (active). Moreover, the growth in the test with A549/ATCC NSCLC was 2.8% (active); in the test on 786-0 renal, -7.1% (active); in the test with COLO 205 colon, -65.9% (active); with DU-145 prostate it was -0.206% (active).

As to `CCn1c2c(c3ccccc31)SC1c3cccn3CCN1C2=S` (stereo not given), the growth with NCI-H23 lung was 93.7%; with NCI-H226 lung it was 108%; in the test on NCI-H322M lung it was 89.8%; with HOP-62 NSCLC, 103%; with NCI-H460 lung, 98.9%; with NCI-H522 lung, 82.1%. Also, the growth with A549/ATCC NSCLC was 88.5%; with 786-0 renal it was 102%; in the test with COLO 205 colon, 109%; in the test on DU-145 prostate it was 102%.

Regarding `CCOC(=O)C1=C(C)N2C(=NC3=C(CCC/C3=C\c3ccc(Cl)cc3)C2c2ccc(Cl)cc2)S1` (stereo not given), the growth in the test with NCI-H23 lung was 10.9%; in the test on NCI-H226 lung, 47.5%; in the test on NCI-H322M lung, 101%; in the test on HOP-62 NSCLC, 88.2%; with NCI-H460 lung it was 51.8%; in the test on NCI-H522 lung, 58%. The growth was 5.11% (active) in the test on A549/ATCC NSCLC, -0.562% (active) in the test with 786-0 renal, 8.78% (active) in the test with COLO 205 colon and -0.137% (active) with DU-145 prostate.

For `COc1cc2c(c(OC)c1OC)CCc1cnoc1-2`, the growth was 104% in the test with NCI-H23 lung; 102% in the test with NCI-H226 lung; 107% in the test with NCI-H322M lung; 156% in the test with HOP-62 NSCLC; 106% in the test on NCI-H460 lung; 102% in the test on NCI-H522 lung. Moreover, the growth in the test with A549/ATCC NSCLC is 103%; with 786-0 renal it was 155%; in the test on COLO 205 colon, 134%; in the test on DU-145 prostate, 116%.

Regarding `COC(=O)[C@]1(CCSC)N[C@H](c2cn(-c3ccccc3)nc2C)[C@@H]2C(=O)N(c3ccccc3)C(=O)[C@@H]21`, the growth in the test on NCI-H23 lung is 94.9%; with NCI-H226 lung, 99.7%; with NCI-H322M lung it was 115%; in the test with HOP-62 NSCLC it was 107%; in the test on NCI-H460 lung, 106%; with NCI-H522 lung it was 97.4%. Besides, the growth in the test with A549/ATCC NSCLC is 103%; in the test with 786-0 renal, 104%; in the test on COLO 205 colon, 112%; with DU-145 prostate, 119%.

On to `O=C1C2C3C=CC(O3)C2C(=O)N1Nc1ccccc1` (stereo not given), for which the growth was 106% with NCI-H23 lung; 109% with NCI-H226 lung; 124% with NCI-H322M lung; 117% in the test with HOP-62 NSCLC; 112% in the test with NCI-H460 lung; 117% in the test with NCI-H522 lung. Besides, the growth in the test on A549/ATCC NSCLC was 103%; in the test on 786-0 renal it was 107%; with COLO 205 colon, 124%; in the test on DU-145 prostate it was 112%.

As for `COc1ccc2[nH]cc(/C=C3/C(=O)Nc4ccc(F)cc43)c2c1`, the growth in the test with NCI-H23 lung is 75.8%; in the test on NCI-H226 lung it was 91.5%; with NCI-H322M lung, 94%; in the test on HOP-62 NSCLC, 105%; in the test with NCI-H460 lung, 83.3%; in the test on NCI-H522 lung, 81.5%. In addition, the growth with A549/ATCC NSCLC is 72.3%; with 786-0 renal, 115%; in the test with COLO 205 colon it was 97.7%; in the test with DU-145 prostate it was 95.3%.

With `COc1ccc2nc3cc(Cl)ccc3c(N3CCN(c4ccnc(Nc5ccc(F)cc5)n4)CC3)c2c1`, the growth is 89.3% in the test on NCI-H23 lung; 98.5% with NCI-H226 lung; 97.7% with NCI-H322M lung; 92.9% in the test with HOP-62 NSCLC; 94% in the test with NCI-H460 lung; -5.18% (active) with NCI-H522 lung. For the same compound, the growth is 79.5% with A549/ATCC NSCLC, 70.4% in the test with 786-0 renal, 108% in the test with COLO 205 colon and 93.1% in the test with DU-145 prostate.

As to `NC(=Nc1ccccc1)SCCCCSC(N)=Nc1ccccc1`, the growth was 71.2% with NCI-H23 lung; 95% with NCI-H226 lung; 85.2% in the test on NCI-H322M lung; 82.2% with HOP-62 NSCLC; 101% in the test on NCI-H460 lung; 79.1% in the test on NCI-H522 lung. The growth in the test with A549/ATCC NSCLC was 85.1%; with 786-0 renal it was 79.5%; in the test with COLO 205 colon it was 125%; with DU-145 prostate, 93.5%.

`COc1cc(/C=C2\COc3ccc(O)c(O)c3C2=O)cc(OC)c1`: the growth was 49.1% in the test on NCI-H23 lung; 68.3% with NCI-H226 lung; 29.2% in the test on NCI-H322M lung; 2.74% (active) in the test on HOP-62 NSCLC; 10.5% with NCI-H460 lung; -42.1% (active) with NCI-H522 lung. For the same compound, the growth with A549/ATCC NSCLC was 24.6%; in the test on 786-0 renal, -29.4% (active); with COLO 205 colon, 32.5%; in the test on DU-145 prostate it was 9.48% (active).

Turning to `COc1ccc(OC)c(/C=C/c2nc(=S)n(-c3ccc(Cl)cc3)[nH]2)c1`, the growth was 48.7% in the test with NCI-H23 lung; 73.3% with NCI-H226 lung; 100% in the test on NCI-H322M lung; 69.7% in the test with HOP-62 NSCLC; 38.9% with NCI-H460 lung; 82.1% in the test on NCI-H522 lung. For the same compound, the growth with A549/ATCC NSCLC is 66.3%; in the test on 786-0 renal, 58.9%; in the test on COLO 205 colon it was 104%; in the test with DU-145 prostate it was 87.6%.

For the compound `O=C(Nc1ccc(OCc2nnc(-c3ccccc3)o2)c(F)c1)Nc1ccc(Cl)c(C(F)(F)F)c1`, the growth is 8.65% (active) in the test on NCI-H23 lung; 59.3% in the test with NCI-H226 lung; 28.8% with NCI-H322M lung; 13.6% with HOP-62 NSCLC; -0.0623% (active) in the test on NCI-H460 lung; 13.9% with NCI-H522 lung. Also, the growth was 11.6% with A549/ATCC NSCLC, 53.2% in the test with 786-0 renal, -46.3% (active) in the test with COLO 205 colon and 10% in the test on DU-145 prostate.

Take `COC(=O)CCC1=C(C)C(C)=N/C1=C\c1[nH]c(-c2ccc[nH]2)cc1OC`: the growth is 0.999% (active) in the test on NCI-H23 lung; 20.7% in the test with NCI-H226 lung; 12.1% in the test with NCI-H322M lung; -3.16% (active) in the test on HOP-62 NSCLC; 0.969% (active) in the test with NCI-H460 lung; -62.7% (active) with NCI-H522 lung. For the same compound, the growth in the test with A549/ATCC NSCLC was 11.1%; in the test on 786-0 renal, 10.1%; in the test on COLO 205 colon it was 12.9%; in the test with DU-145 prostate, 9.9% (active).

On to `NCCCc1nnc(CCC(=O)c2nc3ccccc3[nH]2)o1`, for which the growth with NCI-H23 lung was 98.3%; with NCI-H226 lung, 108%; in the test on NCI-H322M lung, 97.3%; in the test on HOP-62 NSCLC it was 112%; with NCI-H460 lung, 115%; with NCI-H522 lung, 103%. The growth in the test on A549/ATCC NSCLC is 106%; in the test on 786-0 renal, 103%; in the test with COLO 205 colon it was 111%; in the test with DU-145 prostate, 115%.
